# Reference: PubChem BioAssay
# Activity calls are given as the source filed them. Unless noted, how the calls were made is not given here.
# How the values were obtained:
# [1] = tested on: Wnt5a (protein binding on small-molecule microarray); assay: small molecules binding Wnt5a protein – biophysical, small-molecule microarray, 635/667 nm fluorescence, primary screen (AID 1142); conditions: 635 nm fluorescence, higher = more signal;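 further: fluorescence read at 667 nm with signal to noise per printed feature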
# [2] = ATP-based viability of Huh7 replicon cells – cell-based, CellTiter-Glo luminescence, basal, 48 h, cytotoxicity control for HCV replication inhibitor project, primary screen (AID 1143); conditions: Huh7 HCV replicon, CellTiter-Glo luminescence, 48 h, higher = more signal, called active from +8 up or from −8 down unless noted;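 further: Huh7 hepatoma cells carrying a hepatitis C replication reporter with no stimulus; test concentration not given here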
# [3] = Pseudomonas biofilm growth suppression – PAO1 strain, BacTiter-Glo luminescence, LB-PBS, primary screen (AID 1144); conditions: P. aeruginosa PAO1 biofilm, 12 h, higher = more signal
# [4] = basal CRE-LacZ reporter activity in PC12 – cell-based, unstimulated, primary screen (AID 1145); conditions: no forskolin, luminescence, 4.5 h; higher = more signal, called active from +8 up or from −8 down unless noted
# [5] = forskolin-driven CRE-LacZ activity in PC12 – cell-based, CRE-LacZ reporter, forskolin-stimulated, primary screen (AID 1146); conditions: luminescence, 4.5 h; higher = more signal, called active from +8 up or from −8 down unless noted;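 further: PC12 cells with 6xCRE LacZ reporter stimulated by forskolin 10 µM; beta-galactosidase reporter signal reflecting CREB driven transcription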
# [6] = target: Streptavidin (Streptomyces avidinii) (UniProt P22629); assay: compounds binding control protein streptavidin – biophysical, small-molecule microarray, 635/667 nm fluorescence, artefact control for SMM compound annotation, primary screen (AID 1147); conditions: higher = more signal;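 further: signal reflects streptavidin binding to arrayed compounds as a control protein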
# Sequence of Streptavidin (Streptomyces avidinii) (P22629 whole entry, looked up): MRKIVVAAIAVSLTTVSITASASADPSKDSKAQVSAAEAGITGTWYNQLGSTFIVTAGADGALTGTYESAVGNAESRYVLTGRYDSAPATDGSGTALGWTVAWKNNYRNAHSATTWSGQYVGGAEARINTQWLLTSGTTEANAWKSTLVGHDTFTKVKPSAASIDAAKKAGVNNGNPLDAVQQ
# [7] = probe aInhba binding on compound microarray – biochemical, small-molecule microarray, 635/667 nm fluorescence, primary screen (AID 1148); conditions: higher = more signal; small-molecule microarray, probe aInhba, fluorescence unless noted;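 further: score merges 667nm spot fluorescence with signal-to-noise for antibody binding to printed compounds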
# Torsin-1A (Homo sapiens) [8] = target: Torsin-1A (Homo sapiens) (UniProt O14656); assay: TOR1A wild-type binding on microarray – cell lysate, small-molecule microarray, lysate, 635/667 nm, primary screen (AID 1149); conditions: COS7 hTOR1A-WT lysate, 635 nm fluorescence, higher = more signal
# Sequence of Torsin-1A (Homo sapiens) (O14656 whole entry, looked up): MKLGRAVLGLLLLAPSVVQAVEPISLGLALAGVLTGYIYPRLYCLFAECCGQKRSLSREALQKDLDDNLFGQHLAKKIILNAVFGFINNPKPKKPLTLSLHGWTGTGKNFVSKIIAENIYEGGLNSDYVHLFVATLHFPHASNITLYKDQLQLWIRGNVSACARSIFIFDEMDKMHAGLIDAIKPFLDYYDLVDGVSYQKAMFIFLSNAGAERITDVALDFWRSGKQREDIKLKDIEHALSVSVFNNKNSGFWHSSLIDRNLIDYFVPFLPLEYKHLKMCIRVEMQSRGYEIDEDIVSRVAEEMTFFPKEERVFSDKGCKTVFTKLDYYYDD
# Torsin-1A (Homo sapiens) [9] = target: Torsin-1A (Homo sapiens) (UniProt O14656); assay: torsin A mutant lysate binding on microarrays – cell lysate, small-molecule microarray, COS7 lysate, 635/667 nm fluorescence, primary screen (AID 1150); conditions: COS7 hTOR1A mutant lysate, 635 nm fluorescence, higher = more signal;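 further: score pools 667 nm emission and signal to noise measuring lysate protein binding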
# [10] = tested on: Sonic hedgehog protein (Shh); assay: Sonic hedgehog microarray binding compounds – biochemical, small-molecule microarray, 635/667 nm fluorescence, primary screen (AID 1151); conditions: 635 nm fluorescence, higher = more signal;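 further: Shh protein binding to compounds spotted on small-molecule microarray slides; score combines spot fluorescence intensity with signal-to-noise across triplicate slides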
# [11] = optical density shifts of acrAB sulA E. coli – strain DRC41, OD650, 48 h, E. coli filamentation inducer project, primary screen (AID 1152); conditions: higher = more signal, called active from +8 up or from −8 down unless noted;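 further: E. coli MC1000 strain DRC41 lacking acrAB efflux pump and sulA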
# [12] = probe aLefty1 binding on compound microarray – biochemical, small-molecule microarray, 635/667 nm fluorescence, primary screen (AID 1153); conditions: higher = more signal; small-molecule microarray, probe aLefty1, fluorescence unless noted;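 further: score merges spot fluorescence with signal-to-noise ratio from the scanned slide images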
# [13] = plasmodial surface anion channel blockers, osmotic lysis – cell-based, P. falciparum Indochina, OD700, 1 h, primary screen (AID 1154); conditions: P. falciparum Indochina infected RBC osmotic lysis; higher = more signal, called active from +8 up or from −8 down unless noted
# [14] = plasmodial surface anion channel blockers, osmotic lysis – cell-based, P. falciparum Indochina, OD700, 2 h, primary screen (AID 1155);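 further: lysis reports solute entry through the parasite surface anion channel PSAC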; conditions: P. falciparum Indochina infected erythrocytes; higher = more signal, called active from +8 up or from −8 down unless noted
# [15] = changes in parasitized red cell lysis, either direction – P. falciparum Indochina, OD700, 3 h, PSAC antagonist project, primary screen (AID 1156); conditions: P. falciparum-infected erythrocytes, osmotic lysis; higher = more signal, called active from +8 up or from −8 down unless noted
# [16] = plasmodial surface anion channel blockers, osmotic lysis – cell-based, P. falciparum Indochina, OD700, 18 h, primary screen (AID 1157); conditions: P. falciparum Indochina infected erythrocytes, osmotic lysis OD700, 18 h; higher = more signal, called active from +8 up or from −8 down unless noted
# [17] = S6 kinase pathway phospho-S6 level changes – cell-based, A549, cytoblot, luminescence, serum-stimulated, primary screen (AID 1158); conditions: 5 h, higher = more signal;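 further: serum-stimulated A549 lung adenocarcinoma cells; signal is phosphorylated S6 detected by cytoblot immunostaining with HRP secondary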
# [18] = target: NADPH oxidase 2 (Homo sapiens) (UniProt P04839); assay: compounds shifting NOX2 Amplex Red fluorescence – cell-based, HEK293-NOX2, PMA-stimulated, NOX inhibitor project, primary screen (AID 1159); conditions: 45 min; higher = more signal, called active from +8 up or from −8 down unless noted; further: test concentration not given here
# Sequence of NADPH oxidase 2 (Homo sapiens) (P04839 whole entry, looked up): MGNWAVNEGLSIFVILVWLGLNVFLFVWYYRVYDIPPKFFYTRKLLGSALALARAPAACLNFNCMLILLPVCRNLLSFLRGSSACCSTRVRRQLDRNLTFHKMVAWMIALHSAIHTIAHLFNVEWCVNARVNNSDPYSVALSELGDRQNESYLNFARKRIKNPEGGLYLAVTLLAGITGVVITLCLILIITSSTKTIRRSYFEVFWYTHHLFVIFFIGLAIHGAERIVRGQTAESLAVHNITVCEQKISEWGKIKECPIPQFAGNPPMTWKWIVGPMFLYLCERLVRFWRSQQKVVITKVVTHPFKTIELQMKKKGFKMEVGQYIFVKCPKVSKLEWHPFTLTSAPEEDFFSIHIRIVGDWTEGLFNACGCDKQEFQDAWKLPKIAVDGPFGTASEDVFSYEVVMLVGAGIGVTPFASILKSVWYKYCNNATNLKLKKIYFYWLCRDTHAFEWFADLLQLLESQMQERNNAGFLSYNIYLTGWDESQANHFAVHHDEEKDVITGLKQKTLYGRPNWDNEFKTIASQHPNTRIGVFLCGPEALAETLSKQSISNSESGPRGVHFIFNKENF
# [19] = target: NADPH oxidase 4 (Homo sapiens) (UniProt Q9NPH5); assay: compounds shifting NOX4 Amplex Red fluorescence – cell-based, HEK293-NOX4, tetracycline-induced, NOX inhibitor project, primary screen (AID 1160); conditions: HEK293-NOX4, Amplex Red H2O2 fluorescence, 45 min; higher = more signal, called active from +8 up or from −8 down unless noted
# Sequence of NADPH oxidase 4 (Homo sapiens) (Q9NPH5 whole entry, looked up): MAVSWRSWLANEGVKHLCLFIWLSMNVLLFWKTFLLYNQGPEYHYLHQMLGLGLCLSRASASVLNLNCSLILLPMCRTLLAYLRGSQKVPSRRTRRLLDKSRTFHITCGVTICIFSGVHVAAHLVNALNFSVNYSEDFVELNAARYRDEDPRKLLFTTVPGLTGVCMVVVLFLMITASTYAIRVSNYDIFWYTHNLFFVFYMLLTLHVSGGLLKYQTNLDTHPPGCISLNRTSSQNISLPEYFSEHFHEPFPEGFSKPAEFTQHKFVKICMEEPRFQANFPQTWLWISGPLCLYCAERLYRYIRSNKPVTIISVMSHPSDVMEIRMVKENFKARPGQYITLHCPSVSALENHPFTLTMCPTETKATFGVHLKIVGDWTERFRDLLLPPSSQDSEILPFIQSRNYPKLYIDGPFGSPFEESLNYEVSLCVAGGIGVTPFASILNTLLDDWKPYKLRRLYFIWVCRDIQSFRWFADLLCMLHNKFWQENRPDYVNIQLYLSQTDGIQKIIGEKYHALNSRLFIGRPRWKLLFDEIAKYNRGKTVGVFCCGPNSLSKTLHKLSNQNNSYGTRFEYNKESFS
# [20] = target: NADPH oxidase 5 (Homo sapiens) (UniProt Q96PH1); assay: compounds shifting NOX5 Amplex Red fluorescence – cell-based, HEK293-NOX5, NOX inhibitor project, primary screen (AID 1161); conditions: HEK293-NOX5, ionomycin, 45 min, higher = more signal
# Sequence of NADPH oxidase 5 (Homo sapiens) (Q96PH1 whole entry, looked up): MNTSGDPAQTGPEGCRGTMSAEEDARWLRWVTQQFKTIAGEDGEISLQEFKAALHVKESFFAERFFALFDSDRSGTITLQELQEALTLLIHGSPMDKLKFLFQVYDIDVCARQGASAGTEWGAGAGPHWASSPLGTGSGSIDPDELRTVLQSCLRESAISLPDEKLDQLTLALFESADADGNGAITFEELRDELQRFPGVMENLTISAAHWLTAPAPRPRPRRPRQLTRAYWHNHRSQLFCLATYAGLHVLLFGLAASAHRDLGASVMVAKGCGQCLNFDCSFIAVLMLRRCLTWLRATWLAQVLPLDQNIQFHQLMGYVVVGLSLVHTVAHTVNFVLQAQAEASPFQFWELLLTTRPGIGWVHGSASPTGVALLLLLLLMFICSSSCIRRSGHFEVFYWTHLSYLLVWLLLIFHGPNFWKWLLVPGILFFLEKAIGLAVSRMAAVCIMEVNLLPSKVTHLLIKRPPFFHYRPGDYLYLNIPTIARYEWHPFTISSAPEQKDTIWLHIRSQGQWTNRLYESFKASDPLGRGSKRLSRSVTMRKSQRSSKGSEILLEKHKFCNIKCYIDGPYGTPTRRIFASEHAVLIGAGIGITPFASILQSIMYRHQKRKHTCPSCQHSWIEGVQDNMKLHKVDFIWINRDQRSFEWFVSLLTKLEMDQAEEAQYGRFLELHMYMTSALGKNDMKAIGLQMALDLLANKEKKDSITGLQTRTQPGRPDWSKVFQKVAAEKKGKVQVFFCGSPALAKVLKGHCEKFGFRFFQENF
SMILES,composite z-score [1],z-score [2],z-score [3],z-score [4],z-score [5],composite z-score [6],composite z-score [7],composite z-score (Torsin-1A (Homo sapiens) [8]),composite z-score (Torsin-1A (Homo sapiens) [9]),composite z-score [10],z-score [11],composite z-score [12],z-score [13],z-score [14],z-score [15],z-score [16],z-score [17],z-score [18],z-score [19],z-score [20]
COc1cc2c(cc1O)C(C)N(C)CC2 (stereo not given),-0.0967,0.639 (inactive),0.67 (inactive),0.0655 (inactive),-0.497 (inactive),0.0031,-0.0468,-0.638,-0.744,-0.12,1.01 (inactive),0.026,0.726 (inactive),0.0698 (inactive),-0.306 (inactive),0.107 (inactive),-0.0939,-2.93 (inactive),-1.92 (inactive),-2.86
c1ccc(-c2cc3c(nc2-c2ccccc2)CCNC3)cc1,-0.2,-0.207 (inactive),0.346 (inactive),0.291 (inactive),-0.815 (inactive),0.0291,0.0228,0.175,-0.256,-0.193,-0.539 (inactive),-0.101,1.39 (inactive),0.179 (inactive),0.484 (inactive),0.248 (inactive),-0.597,1.18 (inactive),0.286 (inactive),-0.433
COC(=O)C1(C)C=C2C(=C(C)C(=O)C2C)CN1 (stereo not given),-0.163,0.0631 (inactive),-0.596 (inactive),-0.182 (inactive),3.71 (inactive),-0.164,0.0442,0.219,-0.186,-0.473,-1.84 (inactive),0.257,0.539 (inactive),0.405 (inactive),1.16 (inactive),0.643 (inactive),-0.232,-0.172 (inactive),-2.31 (inactive),-3.35
CCc1cc2c(nc1CC)CCN(CCC(C)=NOC)C2,0.148,-0.295 (inactive),-1.01 (inactive),1.82 (inactive),-0.26 (inactive),0.496,-0.0645,1.23,1.57,1.05,-1.88 (inactive),0.393,1.69 (inactive),1.29 (inactive),0.194 (inactive),0.612 (inactive),0.481,-0.0413 (inactive),-1.48 (inactive),1.13
